FBW7 act – activators of human E3 ligase FBW7; Q969H0; AlphaScreen FBW7–phospho-cyclin E peptide binding, activator screen; normalized activity (activation), % at 26.1 µM; actives 0.13% (n = 650,000); in the data active = normalized activity above about 1.9%;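 note: purified mutant Fbw7 with reduced substrate affinity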
GPR151 activ – activates the human receptor GPR151; activation, % at 11.2 µM; Q8TDV0; actives 1% (n = 650,000); PathHunter beta-arrestin GPR151 cells, luminescence; AID 1508602; in the data active = activation above about 4.9%;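 note: 0% = median of compound wells and 100% = cells with positive control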
MITF primary – human MITF inhibition, primary screen | O75030 | AID 1259374 | actives 0.91% (n = 650,000) | inhibition, % at 2.6 µM | AlphaScreen MITF homodimerization, bead proximity signal; in the data active = inhibition above about 50%;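 note: 0% = vehicle wells with protein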
TEAD-YAP block – TEAD-YAP interaction inhibition; inhibition, % at 9.12 µM; actives 1.4% (n = 640,000); HEK-TIYL cells, TEAD-Gal4/YAP UAS-luciferase luminescence; in the data active = inhibition above about 32%;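 note: 0% = median of test compound wells and 100% = reference inhibitor wells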
GPR151 confirm – human GPR151 activation, confirmation screen | shares compounds with GPR151 activ | 6,700 tested, under 10 active | GPR151 PathHunter beta-arrestin cells, luminescence, 90 min; % of EA-reagent control over plate median | activation, % at 11.2 µM;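 active = mean percent activation across replicates above the confirmation screen cutoff of 4.91%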
GPR119 counter – activates human GPR119 in a GPR151 counter-screen; shares compounds with GPR151 activ; GPR119 PathHunter beta-arrestin cells, luminescence, 90 min; 0 = compound-well median, 100 = enzyme-acceptor control; activation, % at 11.2 µM; actives 0.3% (n = 6,700);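 active = mean percent activation in the counterscreen above 29.09%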;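 note: counterscreen on off-target GPR119 to flag nonselective hits from the GPR151 activator screen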
Target sequence (Q8TDV5 whole entry, looked up): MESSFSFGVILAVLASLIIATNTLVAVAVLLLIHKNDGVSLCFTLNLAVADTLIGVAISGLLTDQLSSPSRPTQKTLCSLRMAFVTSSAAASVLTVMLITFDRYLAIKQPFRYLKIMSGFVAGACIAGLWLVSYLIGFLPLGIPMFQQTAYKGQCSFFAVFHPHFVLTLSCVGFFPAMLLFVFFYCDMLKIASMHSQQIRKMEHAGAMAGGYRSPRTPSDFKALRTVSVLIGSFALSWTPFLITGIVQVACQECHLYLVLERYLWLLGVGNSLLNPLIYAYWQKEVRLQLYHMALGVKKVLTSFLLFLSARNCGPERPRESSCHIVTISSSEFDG
* = called active by the depositor; . = no result shown. The list is not random: actives were taken first. Their share in the collection is about 3.5%.

SMILES	FBW7 act	GPR151 activ	MITF primary	TEAD-YAP block	GPR151 confirm	GPR119 counter
CCCCC[C@H](O)/C=C/C1=C(C/C=C\CCCC(=O)O)C(=O)CC1	.	9.3*	-4.8	.	-0.1	-8.8
COc1ccc(CN2CCN(C(=O)c3cccnc3)CC2)c(OC)c1OC	0.0	0.7	31.6	10.4	.	.
COc1ccc(C2CC(C(F)(F)F)n3nc(C(=O)Nc4cccc(C(F)(F)F)c4)cc3N2)cc1 (stereo not given)	-0.1	0.1	-5.9	0.2	.	.
Cc1cccc(CS(=O)(=O)CC2Nc3ccc(C(=O)N4CCN(c5cccc(C(F)(F)F)c5)CC4)cc3NC2=O)c1 (stereo not given)	0.3	5.2*	12.8	0.9	0.1	2.5
Cc1ccc(OCCCN2CCNCC2)c([N+](=O)[O-])c1	-0.1	0.4	37.4	4.5	.	.
CCOC(=O)c1ccccc1NC(=O)CN1CCN(Cc2nc3ccccc3[nH]2)CC1	-0.3	0.1	0.4	4.5	.	.
COc1ccc(-c2nn(-c3ccccc3)cc2C(=O)NCc2ccccc2)cc1OC	0.2	-2.1	14.4	2.8	.	.
COc1ccc(SCCC(=O)Nc2ccc(Br)cc2)cc1	0.5	5.2*	-8.4	11.2	1.9	8.8
CCn1nnnc1SCC(=O)N1CCN(C(=O)c2ccco2)CC1	-0.1	5.0*	2.0	-9.4	-0.8	-8.9
COc1ccc2c(c1)CCc1cn3nc(C)cc3nc1-2	0.4	2.5	-10.0	12.4	.	.
c1ccc(OCCNc2nc(Nc3ccc(N4CCOCC4)cc3)nc3c2ncn3-c2ccsc2)cc1	0.0	-1.5	16.7	-1.0	.	.
CC1(C)[C@H]2CC=C(CN3CCC(n4nccc4NC(=O)CCOc4ccccc4)CC3)[C@@H]1C2	0.1	5.3*	2.5	6.9	-0.4	3.9
CCOC(=O)Cc1ccc(N(Cc2ccc(Cl)cc2)S(=O)(=O)c2cc(C(=O)Nc3ccc(OCC)cc3)ccc2F)cc1	0.0	0.4	4.2	-2.9	.	.
CCOc1ccc(CN(C(=O)c2cccs2)C2CCS(=O)(=O)C2)cc1 (stereo not given)	-0.1	6.8*	4.9	-9.4	0.1	8.9
COc1ccccc1CN=Cc1c(O)[nH]c2ccccc12	0.0	-0.6	3.1	-7.7	.	.

High-throughput results deposited in PubChem by The Scripps Research Institute Molecular Screening Center.
